# Measurements from PubChem BioAssay (NCI).
# This is part of a sample that, as a whole, favours compounds with a hit. Of some 83,000 tested, about 20% had one in any assay.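 Percent growth is the endpoint: 0 to 100 indicates growth inhibition (40 means 60% inhibition), 0 means no net growth, and negative values indicate cell death.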 A number with no mark means an inactive call. Active and inactive are the calls of the source. Rule for the calls: active = growth percent below 10; inactive = the rest.
# Experiments:
# Assay in all cases: NCI-60 one-dose screen, 48 h (100 = growth as untreated, 0 = no growth, -100 = all killed)
# Conditions in all cases: 10 µM unless noted
# SR leukemia = test system: SR leukemia
# RPMI-8226 leukemia = test system: RPMI-8226 leukemia
# OVCAR-8 ovarian = test system: OVCAR-8 ovarian
# OVCAR-5 ovarian = test system: OVCAR-5 ovarian
# OVCAR-4 ovarian = test system: OVCAR-4 ovarian
# SK-OV-3 ovarian = test system: SK-OV-3 ovarian
# IGROV1 ovarian = test system: IGROV1 ovarian
# OVCAR-3 ovarian = test system: OVCAR-3 ovarian
# HS 578T breast = test system: HS 578T breast
# NCI/ADR-RES ovarian = test system: NCI/ADR-RES ovarian
# T-47D breast = test system: T-47D breast
# BT-549 breast = test system: BT-549 breast
# SW-620 colon = test system: SW-620 colon
# MCF7 breast = test system: MCF7 breast
# HCT-116 colon = test system: HCT-116 colon
# HCC-2998 colon = test system: HCC-2998 colon
# KM12 colon = test system: KM12 colon
# MDA-MB-435 melanoma = test system: MDA-MB-435 melanoma
SMILES,growth (SR leukemia),growth (RPMI-8226 leukemia),growth (OVCAR-8 ovarian),growth (OVCAR-5 ovarian),growth (OVCAR-4 ovarian),growth (SK-OV-3 ovarian),growth (IGROV1 ovarian),growth (OVCAR-3 ovarian),growth (HS 578T breast),growth (NCI/ADR-RES ovarian),growth (T-47D breast),growth (BT-549 breast),growth (SW-620 colon),growth (MCF7 breast),growth (HCT-116 colon),growth (HCC-2998 colon),growth (KM12 colon),growth (MDA-MB-435 melanoma)
COc1ccc(/C=C2\CN(C(=O)CCN3CCC(=NO)CC3)C/C(=C\c3ccc(OC)cc3)C2=O)cc1,2.16% (active),-11.1% (active),19.6%,-4.94% (active),28.2%,68%,-14.1% (active),6.9% (active),6.95% (active),11.3%,23.3%,15.2%,-39.3% (active),-0.32% (active),-31.8% (active),-89.5% (active),-59.6% (active),
CC(=O)N1CC(Nc2ccc(OC(F)(F)F)cc2)=CC1=O,25.3%,21.9%,26.1%,92.6%,87.2%,31.3%,50.3%,9.26% (active),38.9%,15.4%,26.2%,,27.8%,11.8%,39.2%,60.2%,23.3%,-27.2% (active)
COc1ccc2nc3cc(Cl)ccc3c(N3CCN(c4ccnc(N5CCN(C)CC5)n4)CC3)c2c1,-26.9% (active),11.2%,41.2%,81.4%,46.2%,87.2%,72.9%,-39.4% (active),106%,84.9%,-26.1% (active),55.5%,-55.1% (active),-55.8% (active),-62.4% (active),8.43% (active),36%,
CC(=O)OCC(=O)C1CCC=CC1OC(C)=O (configuration not stated),98.9%,100%,97.2%,104%,94.4%,87.9%,102%,107%,110%,100%,87.8%,103%,111%,105%,,102%,99.7%,98.3%
CCOC(=O)c1nc(Nc2cc(C)[nH]n2)c2ccccc2n1,81.1%,114%,111%,103%,82.5%,75.8%,76.2%,97.7%,71.4%,114%,82.3%,96.8%,104%,81.5%,76.6%,107%,36.9%,
O=C(CCCN1CCOCC1)Nc1ccc(Cn2nnc3c2C(=O)c2nnn(Cc4ccc(NC(=O)CCCN5CCOCC5)cc4)c2C3=O)cc1,10.6%,37.5%,38.5%,121%,-65.7% (active),92.1%,3.22% (active),-1.11% (active),101%,102%,-16.5% (active),42.6%,30.2%,-58.6% (active),0.281% (active),13.1%,65.3%,
CCN(C(=O)CN1CCN(c2cc3c(cc2F)c(=O)c(C(=O)O)cn3C2CC2)CC1)c1nc(-c2ccc(OC)cc2)cs1,23.7%,3.09% (active),59.6%,92%,37.2%,97.1%,67.4%,6.96% (active),81.8%,59.3%,78.7%,73.1%,49%,73.9%,40%,85.4%,52.9%,
Cn1c2ccccc2c2c3c(c4c5ccccc5[nH]c4c21)C(=O)N(N)C3=O,5.54% (active),57.2%,66.7%,89.3%,73%,74%,72.7%,69.6%,79.5%,71.6%,30.9%,46.6%,44.7%,23.9%,,,62.8%,57.9%
CCCCCCCCCCCCCCCC[N+]1(CC)CCCC1,-39.9% (active),-54.7% (active),-42.5% (active),0.586% (active),-4.99% (active),-25.1% (active),-76% (active),-52.5% (active),-8.22% (active),85.8%,18.6%,-25.8% (active),-8.83% (active),-18.2% (active),-46.4% (active),-59.5% (active),-90.6% (active),
COc1cc2c(cc1O)CCc1cc(O)cc(OC)c1-2,77.4%,75.5%,88.1%,109%,94.9%,96.9%,105%,95.6%,83.3%,99%,98%,79.9%,109%,97.8%,93.7%,110%,97.4%,
CC(=O)C1=C(O)C=C2Oc3c(C(=O)/C=C/c4c(Cl)cccc4Cl)c(O)c(C)c(O)c3[C@]2(C)C1=O,-31% (active),-17.7% (active),-18.9% (active),-3.17% (active),7.41% (active),-30.9% (active),-8.78% (active),-30.6% (active),-18.1% (active),-23.4% (active),-20.2% (active),-28.9% (active),5.36% (active),-11.2% (active),-26.8% (active),-59.6% (active),-12.1% (active),
CCCCNC(=O)NS(=O)(=O)c1ccc(N2N=C(c3cc(C)ccc3C)CC2c2cc(OC)c(OC)c(OC)c2)cc1 (configuration not stated),12.7%,28.3%,53.2%,95.9%,77.7%,68%,41.4%,53.3%,,30.3%,38.4%,20.6%,66.6%,24.4%,32.3%,-1.57% (active),46.1%,-46.2% (active)
COc1ccc(-c2cc(=O)[nH]c3c(OC)c4ccccc4c(OC)c23)cc1,-14% (active),4.21% (active),33.3%,36.3%,30.8%,2.24% (active),32.8%,-43.2% (active),-6.69% (active),3.17% (active),31.6%,26%,19.6%,13.4%,12.1%,,2.11% (active),
Cc1cc(OCc2ccc(C(F)(F)F)cc2)c2c(c1)C(=O)C=C(NCCN1CCCC1)C2=O,-11.6% (active),29.9%,72.3%,87.9%,68%,103%,74.8%,83.9%,85%,81.1%,42.8%,,74.7%,31%,19.6%,15.2%,79.1%,-23.5% (active)
CCOc1ccc(Nc2nc(-c3c(C)nc4ncccn34)cs2)cc1,6.09% (active),-9.92% (active),16.5%,20.7%,39.6%,3.86% (active),33.7%,-20.9% (active),34.1%,8.95% (active),,20.6%,24.6%,15%,2.95% (active),23.4%,6.58% (active),-41% (active)
Nc1ccc(N2CCOCC2)cc1,110%,112%,105%,91.7%,92.8%,104%,105%,99.7%,125%,85.6%,88.1%,82.1%,111%,88.8%,98%,96.9%,115%,
CS(=O)(=O)c1ccc(-c2cnc3ccc(-c4cccc(S(C)(=O)=O)c4)nn23)cc1,21.1%,18.8%,53.1%,44.2%,72.8%,43.4%,14%,33.3%,10%,80.9%,18.7%,23%,75.6%,18.4%,,55.4%,47.1%,49.6%
O=C(Nc1cccc2[nH]c(C(F)(F)F)nc12)c1ccc(Br)cc1F,18.5%,4.55% (active),33.2%,98.9%,11.8%,65.1%,42.2%,24.4%,70.4%,10.8%,,19.4%,41.6%,27.1%,,,27%,26.9%
